The list is not random: actives were taken first. Their share in the collection is about 0.5%.
TRb SRC2 PPI: disrupts binding of human TR beta to SRC2. AID 1469. Potency, µM (top dose mostly 106 µM), usual class: inhibitors. TRbeta-SRC2 peptide binding, fluorescence polarization; receptor liganded with 1 µM T3. P10828. 280,000 compounds, 0.065% hits; further: nearly all actives have a fitted effect of over 50% in size
Target sequence (P10828 whole entry, looked up): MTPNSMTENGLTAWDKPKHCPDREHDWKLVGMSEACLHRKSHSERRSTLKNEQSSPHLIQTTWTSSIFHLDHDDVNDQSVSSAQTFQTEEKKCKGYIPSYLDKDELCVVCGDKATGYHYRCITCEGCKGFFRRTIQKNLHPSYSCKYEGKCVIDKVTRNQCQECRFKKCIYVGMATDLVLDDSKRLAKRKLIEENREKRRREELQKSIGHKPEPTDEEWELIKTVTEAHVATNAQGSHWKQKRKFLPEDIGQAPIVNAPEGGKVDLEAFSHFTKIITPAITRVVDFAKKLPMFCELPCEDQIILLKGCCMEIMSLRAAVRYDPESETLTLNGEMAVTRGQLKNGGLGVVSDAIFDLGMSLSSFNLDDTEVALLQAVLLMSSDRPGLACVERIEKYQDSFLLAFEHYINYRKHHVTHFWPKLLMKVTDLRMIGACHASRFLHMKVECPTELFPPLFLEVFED
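Read-out is fluorescence polarization (555 nm excitation, 632 nm emission) of a Texas Red SRC2 coactivator peptide; loss of signal reflects blocked binding to human TRb ligand-binding domain in the presence of 1 uM T3.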
Menin MLL FP FL: inhibitors of human menin-MLL interaction, wild-type MLL peptide | Fluorescence polarization, fluorescein-MLL peptide displacement from menin | FP activity change, % at 61.4 µM | 290,000 tested, under 10 active; active means well fitted curve in the direction sought with a large enough effect in the polarisation, not every such curve was filed as active; inconclusive means small, poorly fitted or top-dose-only effect, or effect the other way, or a change in a side signal; inactive means no such curve, though single readings can be large or run the other way; the % refers to the polarisation
RGS12 GoLoco inh-1: RGS12 GoLoco-Gai1 interaction inhibition. Potency, µM (top dose mostly 61.6 µM), usual class: inhibitors. AID 880. P63096. 230,000 compounds, 0.44% hits. Gai1:RGS12 GoLoco peptide FP, rhodamine, 10 min; active means well fitted inhibition curve with a large enough effect, not every such curve was filed as active; inactive means no such curve, though single readings can be large or run the other way; further: nearly all actives have a fitted effect of over 30% in size
TexasRed fluor: counter-screen for TRb-SRC2 inhibitors: fluorescence interference; TRb/SRC2 Texas Red total fluorescence interference; Potency, µM (highest dose often 106 µM); 280,000 compounds, 0.29% hits; active means well fitted curve in either direction with a large enough effect; inconclusive means small, poorly fitted or top-dose-only effect
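Human TRb ligand-binding domain at 0.6 uM with 20 nM Texas Red SRC2 peptide in Tris buffer containing 1 uM T3 and 5% DMSO, incubated with compound 5 h at ambient temperature. Total fluorescence (555/632 nm) calculated as parallel + 2 × perpendicular.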
Menin-MLL TR inh: inhibitors of human menin-MLL interaction, mutant MLL peptide | Potency, µM (top dose mostly 61.6 µM), hits mostly inhibitors | O00255 | Menin + Texas Red MLL mutant peptide, fluorescence polarization | 270,000 compounds, 0.23% hits; active means well fitted inhibition curve with a large enough effect in the polarisation, with a control signal flat, not every such curve was filed as active; inconclusive means small, poorly fitted or top-dose-only effect, or effect the other way, or a change in a side signal; inactive means no such curve, though single readings can be large or run the other way; the % refers to the polarisation
CXXC DNA block: blocks binding of human MLL CXXC domain to DNA; Q03164; MLL-CXXC / FITC-HOXA9 DNA fluorescence polarization; Potency, µM (titrated, usually from 115 µM), actives largely listed as inhibitors; 290,000 compounds, 0.037% hits; active means well fitted inhibition curve with a large enough effect in the polarisation, with a control signal flat, not every such curve was filed as active; inconclusive means small, poorly fitted or top-dose-only effect, or effect the other way, or a change in a side signal; inactive means no such curve, though single readings can be large or run the other way; the % refers to the polarisation
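Fluorescence polarization: 7 uM MLL-CXXC (stock) preincubated 5 min with compounds, then 50 nM fluorescein-HOX-A9 DNA (stock) added; 30 min ambient. Buffer 50 mM Tris-HCl pH 7.5, 50 mM NaCl, 1 mM DTT, 0.05% BSA.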
RGS12 GoLoco inh-2: RGS12 (human) GoLoco motif inhibition, red FP. shares compounds with RGS12 GoLoco inh-1. Gai1/rhodamine-RGS12 GoLoco peptide fluorescence polarization. Potency, µM (doses to about 57.1 µM), most hits filed as inhibitors. 110 compounds, 50% hits. AID 2390
A number is an active result; – = inactive; ? = inconclusive; · = no result given; ! = a repeat was not active; [ ] = another dose, or the depositor's remark. Unless noted, the call rests on the fitted dose curve; in most records, active means well fitted curve in the direction sought with a large enough effect; inconclusive means small, poorly fitted or top-dose-only effect, or another doubt; inactive means no such curve, though single readings can be large; an effect the other way counts as inactive or inconclusive.

SMILES	TRb SRC2 PPI	Menin MLL FP FL	RGS12 GoLoco inh-1	TexasRed fluor	Menin-MLL TR inh	CXXC DNA block	RGS12 GoLoco inh-2
CC(C)(C)c1n[nH]c(=O)n(N)c1=O	–	·	·	–	·	·	·
CC[n+]1c(/C=C/C=C/N(C(C)=O)c2ccccc2)sc2ccccc21	–	?	–	–	?	?	·
COc1cc(OC)cc(C(=O)NC(=S)NNC(=O)Cc2cccs2)c1	?	–	–	0.32µM[quencher]	–	–	·
COc1ccc2c(c1)CN([C@H](C)[C@@H]1CC[C@@H]3[C@H]4CC[C@H]5C[C@@H](O)CC[C@@]5(C)[C@H]4CC[C@]31C)CO2	·	·	–[14.2 µM]	·	·	·	·
CC(C)C(NC(=O)C(CC(=O)O)NC(=O)C(CCCCN)NC(=O)C(N)CCCN=C(N)N)C(=O)NC(Cc1ccc(O)cc1)C(=O)O (centres undefined)	·	–	·	·	–	–	·
Nc1ccc2nc3c(=O)n(C4CCCCC4)c(=O)[nH]c3nc2c1	–	?	25µM	–	·	?	11µM
O=C1NCc2c1c1c3ccccc3[nH]c1c1[nH]c3ccccc3c21	·	·	·	·	·	·	–
O=C(CSc1nnc(-c2ccco2)c(-c2ccco2)n1)Nc1ccccc1	–	?	–	45µM[quencher]	?	?	·
CCCCCCCCCCCCCCCC[n+]1ccc(C(N)=O)cc1	–	?	3.2µM	–	–	–	?
CC(C)(O)C(=O)O	–	·	–	–	·	·	·
CN1C(CC(=O)c2ccccc2)CCCC1CC(O)c1ccccc1 (centres undefined)	–	·	22µM!	–	·	–	–
CCCCCCCCCCCCCCCC[n+]1cccc2ccccc21	45µM	–	2.2µM	–	?	?	4.5µM
O=C(O)c1ccc(COc2ccc(/C=N/NC(=O)c3cccs3)cc2)cc1	–	–	10µM	–	–	–	?
CCCCn1c(=O)[nH]c2nc3cc(N)ccc3nc2c1=O	–	?	13µM	–	?	?	8.9µM
O=C(O)c1cc(NCc2cc(O)ccc2O)ccc1O	–	·	6.3µM	–	·	·	2µM
COc1ccc(C2/C=C\CN(CC(C)C)C(C)C(=O)N2Cc2ccc(F)cc2)cc1 (centres undefined)	–	–	·	–	?	·	·
CCCCOCCOCCOC(=O)CCCCC(=O)OCCOCCOCCCC	–	·	·	–	·	·	·
CCOC(=O)c1ccc(NC(=O)CSc2nccn2C)cc1	–	–	–	–	–	–	–
COc1cc(/C=C/c2ccccc2)oc(=O)c1	–	·	–	–	·	·	·
Cc1cc(C)nc(SCC(=O)Nc2ccc(N3CCOCC3)cc2)n1	–	–	5µM	–	–	–	4.5µM
CCCc1n(CC(O)COCC2CC=CCC2)c2ccccc2[n+]1C (centres undefined)	–	–	–	–	–	–	14µM
CN(C)c1ncnc2ccc(-c3ccccc3C#N)cc12	–	–	–	–	–	·	·
CCCCC(C=O)CC (centres undefined)	–	·	–	–	·	·	·
Cc1cc2nc3c(=O)n(CCc4ccccc4)c(=O)[nH]c3nc2cc1N	–	?	7.9µM	–	·	?	?
Cc1cc(-c2ccc(N=Nc3cc(S(=O)(=O)O)c4ccccc4c3N)c(C)c2)ccc1N=Nc1cc(S(=O)(=O)O)c2ccccc2c1N	?	·	–	?	·	·	·
SMILES	TRb SRC2 PPI	Menin MLL FP FL	RGS12 GoLoco inh-1	TexasRed fluor	Menin-MLL TR inh	CXXC DNA block	RGS12 GoLoco inh-2
Cc1ccc(C)c(N2CCN(S(=O)(=O)c3ccc4c(c3)CC(C)N4C(=O)C3CC3)CC2)c1 (centres undefined)	·	–	·	·	–	–	·
Cc1cc(=O)n(CC(=O)NC(C)c2ccccc2)c2c1c(C)nn2-c1cccc(F)c1 (centres undefined)	–	·	·	251µM[quencher]	·	·	·
COc1ccc(NC(=O)c2cc(S(=O)(=O)N3CCCCC3)cn2C)cc1Cl	–	·	·	–	·	·	·
BrC1CCC(Br)C(Br)CCC(Br)C(Br)CCC1Br (centres undefined)	–	·	·	–	·	·	·
CCC1CCCCN1CCCNC(=O)c1ccc2c(c1)sc1nc(-c3ccc(F)cc3)cn12 (centres undefined)	–	·	·	–	·	·	·
CCOC(=O)C1CCCN(C(=O)Cn2sc3nc(C)cc(C)c3c2=O)C1 (centres undefined)	–	?	18µM	–	–	–	?
COC(OC)(C(=O)c1ccccc1)c1ccccc1	–	·	·	–	·	·	·
COc1cccc(C(=O)N/N=C/c2ccc(Oc3ccc([N+](=O)[O-])cn3)c(OC)c2)c1	–	–	–	–	–	–	18µM
CCN1C(=O)/C(=C2\C=Cc3cc(C)ccc3N2CC)OC1=S	–	–	–	–	–	–	·
Cc1ccccc1OCc1nnc(SCC(=O)Nc2ccc3c(c2)oc2ccccc23)n1C	–	–	–	–	–	–	–
CC(C)C[C@@H](C=O)NC(=O)[C@H](CC(C)C)NC(=O)[C@H](CC(C)C)NC(=O)OCc1ccccc1	–	·	–	–	·	·	·
Cc1ccc2[nH]c(=O)c(CN(C(=O)c3cccc(Cl)c3)C(C)(C)C)cc2c1	–	·	·	31.6µM[quencher]	·	·	·
COc1cccc(O)c1O	–	–	–	–	–	·	·
CCCOc1cccc(C(=O)NC(=S)Nc2ccc(N3CCN(C)CC3)cc2)c1	–	–	–	–	–	–	·
Cn1c(SCC(=O)Nc2ccccc2)nnc1-c1ccc(NC(=O)CCc2ccccc2)cc1	–	–	–	–	?	–	–
S=C([S-])NCCNC(=S)[S-].[Zn+2]	?	·	–	?	·	·	·
Nc1ccc2nc3c(=O)n(CCc4ccccc4)c(=O)[nH]c3nc2c1	–	?	18µM	–	·	?	13µM
C=CCn1c(=O)[nH]c2nc3cc(N=CN(C)C)c(C)cc3nc2c1=O	–	?	28µM	–	·	?	28µM
CCC(C)(C)C(=O)Nc1cc([N+](=O)[O-])ccc1Cl	–	–	–	–	–	–	·
Cc1[nH]c2ccccc2c1C(=O)CNc1nccs1	–	–	–	–	–	–	6.3µM
CC(=O)Nc1ccc(S(=O)(=O)Oc2ccc(/C=C3\SC(N)=NC3=O)cc2)cc1	–	–	–	–	14µM	–	·
Cc1cc(C=C2C(=O)c3ccccc3C2=O)c(C)n1C	–	–	–	–	–	–	·
Cc1cc(Nc2cccc(C(F)(F)F)c2)nc2ccc(NC(=O)c3cncc(Br)c3)cc12	–	·	·	–	·	·	·
CCCCN1C(=O)C(O)(CC(=O)c2ccc(C(C)(C)C)cc2)c2ccccc21 (centres undefined)	–	·	·	–	·	·	·
CCCSS/C(CCO)=C(/C)N(C=O)Cc1cnc(C)nc1N	·	–	·	·	–	–	·
O=C(/C=C/c1ccc(O)c(O)c1)O[C@@H](C(=O)O)[C@@H](OC(=O)/C=C/c1ccc(O)c(O)c1)C(=O)O	–	·	–	–	·	·	·
COc1ccccc1NC(=O)c1sc2nc(-c3cc4ccccc4oc3=O)[nH]c(=O)c2c1C	–	·	·	–	·	·	·
O=c1c(-c2cc(F)cc(F)c2)nc2cnc(N3CCNCC3)nc2n1Cc1ccc(F)cc1	·	–	–	·	–	·	·
C[n+]1cn(CC(O)COCc2ccccc2)c2ccccc21 (centres undefined)	–	–	16µM	–	–	–	14µM

Screens: PubChem BioAssay, National Center for Advancing Translational Sciences (NCATS)
